FLuc inh: Photinus pyralis luciferase inhibition. 2.5% of 76,000 active. purified P. pyralis luciferase, luminescence, biochemical. AID 1347043. Potency, µM (series often up to 115 µM), actives largely listed as inhibitors. P08659; also: nearly all actives have a fitted effect of over 65% in size
Target sequence (P08659 whole entry, looked up): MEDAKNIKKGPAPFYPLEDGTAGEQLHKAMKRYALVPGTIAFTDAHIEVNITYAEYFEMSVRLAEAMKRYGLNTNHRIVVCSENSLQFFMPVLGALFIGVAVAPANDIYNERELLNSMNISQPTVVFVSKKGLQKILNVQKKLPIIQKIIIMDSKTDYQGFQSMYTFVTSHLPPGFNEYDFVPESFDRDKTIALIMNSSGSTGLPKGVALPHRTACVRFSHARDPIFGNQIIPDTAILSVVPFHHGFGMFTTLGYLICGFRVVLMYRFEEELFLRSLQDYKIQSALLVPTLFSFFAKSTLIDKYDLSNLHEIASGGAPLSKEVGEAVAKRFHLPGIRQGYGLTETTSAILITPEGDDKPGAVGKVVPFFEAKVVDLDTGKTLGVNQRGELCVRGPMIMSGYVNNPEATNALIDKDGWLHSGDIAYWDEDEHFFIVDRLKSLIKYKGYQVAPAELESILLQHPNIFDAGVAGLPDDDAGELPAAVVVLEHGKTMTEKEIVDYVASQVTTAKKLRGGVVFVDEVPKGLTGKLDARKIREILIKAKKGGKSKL
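Luminescence read by CCD imager after adding enzyme (10nM final) to wells holding compound, titrated in qHTS. Substrates 10uM each D-luciferin and ATP; buffer 50mM Tris acetate pH 7.5, 10mM Mg acetate, Tween-20, BSA.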
hNpr1 antagonist: antagonists of human natriuretic peptide receptor Npr1; P16066; HEK293 hNpr1 GloSensor cGMP, ANP-stimulated luminescence; Potency, µM (top dose mostly 46.3 µM), inactives show at the top dose activity change, negative = inhibition, usual class: inhibitors; 1.6% of 76,000 active; AID 1347048; calls by dose curve; also: nearly all actives have a fitted effect of over 60% in size
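Compound pre-incubated 30 min at room temperature on GloSensor-loaded HEK293 cells stably carrying hNpr1 and the pGS-40F cGMP biosensor. Stimulation uses hNppA at 0.1 nM final; luminescence is taken at baseline and 20 min post-agonist.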
NIH3T3 tox: cytotoxic compounds in NIH 3T3 cells; NIH 3T3 viability, CellTiter-Glo ATP luminescence, 48-72 h; Potency, µM (top dose mostly 96.7 µM), for inactives: top-dose activity change, negative = cytotoxicity, most hits filed as inhibitors; 4.3% of 94,000 active; AID 1345082; also: nearly all actives have a fitted effect of over 55% in size
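ATP-dependent luminescence (CellTiter-Glo) served as the viability signal for NIH 3T3 cells treated with compound for 48 or 72 hr at 37 °C.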
HEK cytotox: kills HEK 293 cells. HEK 293 viability, ATP luminescence (CellTiter-Glo), 48-72 h. Potency, µM (doses to about 115 µM), without a hit: top-dose activity change, negative = cytotoxicity, actives largely listed as inhibitors. 6.6% of 94,000 active; also: nearly all actives have a fitted effect of over 60% in size
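Read-out: CellTiter-Glo ATP luminescence. Cells: HEK 293, 250 cells/well. Exposure: 48 or 72 hr, 37 degree Celsius.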
Active calls of the source: *; i = inactive; ? = inconclusive; / = no result given; [ ] = dose if it differs, or a comment. Rows were chosen to be rich in hits. Some 11% of all compounds tested hit in one or more screens of this group. Unless noted, calls follow the shape of the dose curve; as a rule, active = well fitted curve in the direction sought with a large enough effect; inconclusive = small, poorly fitted or top-dose-only effect, or another doubt; inactive = no such curve, though single readings can be large; an effect the other way counts as inactive or inconclusive. % is scaled to controls: 0 for no effect and ±100 for the full control effect; potency is read from the fitted curve at half-maximal effect.

SMILES | FLuc inh | hNpr1 antagonist | NIH3T3 tox | HEK cytotox
Cn1cnc2cc(-c3ccc(F)cc3)cc(C(=O)NCCc3ccccn3)c21 | i | 0%[70.6 µM] | ? | 0%[172 µM]
COc1ccc([C@H]2C[C@@H](O)[C@@H](O)[C@@H]2NCc2cnn(C)c2)cc1 | i | -3%[70.6 µM] | -7%[138 µM] | -12%[172 µM]
COc1ccccc1-n1c(=O)c(C(=O)NCc2ccc(F)cc2)nc2cccnc21 | / | / | -2% | 1%
COc1ccccc1-n1c(=O)[nH]c2cccnc21 | i | 22%[70.6 µM] | -32%[138 µM] | -42%[172 µM]
O=C(NCc1ccccc1)c1cnc2n1CCN(Cc1ccc3c(c1)CCO3)CC2 | i | -6%[70.6 µM] | -28%[138 µM] | ?
CC1=NS(=O)(=O)N(C)C=C1C(=O)OCc1nc(-c2ccc(Cl)cc2)no1 | ? | 10µM* | -29% | ?
CC1=C[C@@H](CNC(=O)c2cccnc2)[C@H](C(C)C)C[C@H]1Cc1nc2ccc(F)cc2[nH]1 | i | -4%[70.6 µM] | ? | ?
O=C(NC1CCN(c2cc(-c3cccs3)[nH]n2)CC1)c1cccc(Cl)c1 | i | 0% | ? | 45µM*
O=C(CNC(=O)c1ccc(-c2cnc3ccccc3c2)cc1)NCC1CCCCC1 | / | / | ? | 40µM*
COc1ccc(-c2cn3c(n2)CO[C@@H](CNCc2ccccc2OC)C3)cc1 | ? | 3%[70.6 µM] | ? | ?
CC(=O)N1CCN(C(=O)C2CCc3nnc(C4CCN([S+](C)(=O)[O-])CC4)n32)CC1 (stereo not given) | / | / | -18% | -15%
O=C(Cc1cccs1)N1CCC2(CC1)CC(N(Cc1ccc(F)cc1)C1CC1)CCO2 (stereo not given) | i | 24% | ? | ?
Cc1cccc(OCC(=O)N2CCC(c3n[nH]c(=O)n3Cc3ccc(F)cc3)CC2)c1 | i | 0% | 20µM* | -11%
Clc1ccc(Oc2cccc(CN3CCN(C4CCNC4)CC3)c2)cc1 (stereo not given) | i | 3% | 28µM* | 28µM*
COC(=O)c1ccc2nc(C[C@@H]3C[C@@H](C(C)C)[C@H](CNC4CCCCC4)C=C3C)[nH]c2c1 | i | -9% | 18µM* | ?
COc1ccc(F)cc1-c1ccc(CN2CCCCC2C(=O)NCC(F)F)cc1 (stereo not given) | / | / | ? | 35µM*
Cc1cc(CNC(=O)Cc2ccc(-n3cnnn3)cc2)c2[nH]c(C)c(C)c2c1 | i | -4% | 20µM* | ?
O=C(NCc1cccnc1)c1cn2cc(-c3ccccc3)sc2n1 | / | / | ? | 50µM*
Cc1nn(-c2ccccc2)c2c1C(C(C)C)N(C1CCN(C(=O)C3CCCC3)C1)C2=O (stereo not given) | / | / | 20µM* | ?
CC1Oc2ccc(NC(=O)COc3ccccc3)cc2CN(Cc2ccccc2Cl)C1=O (stereo not given) | i | -5% | ? | 25µM*
Cn1ccc2c(C(=O)NCc3cccnc3)nc(-c3ccc(CO)cc3)cc21 | i | 0%[70.6 µM] | 45µM* | -2%[172 µM]
COc1ccc(C(=O)N2CCC3(CC(C(C)C)=NO3)C2)cc1 (stereo not given) | / | / | 0% | 1%
COc1ccc(C(=O)NC2CCN(c3cc(-c4ccc(Cl)cc4)[nH]n3)C2)cc1OC (stereo not given) | i | -15% | ? | ?
O=C(c1ccc(-c2ccc(N3CCCCCC3)nc2)cc1)N1CCCC1 | ? | ? | 32µM* | 28µM*
CCc1ccc(S(=O)(=O)N2CCC(n3cnnc3CCOC)CC2)cc1 | i | 2% | ? | -5%
SMILES | FLuc inh | hNpr1 antagonist | NIH3T3 tox | HEK cytotox
OC[C@@H]1CN(C2CCC2)C[C@H]1c1nc(-c2ccncc2)no1 | 45µM* | 2% | -3% | -15%
COc1ccccc1Nc1ccnc(N2CCC(NC(=O)C3CC3)CC2)n1 | / | / | -28% | -22%
CC1CCCC(C)N1C(=O)c1cc(-c2cc(Cl)cc(Cl)c2)c2nncn2n1 (stereo not given) | / | / | ? | -14%
CCOC(=O)c1ccc(NC(=O)N2Cc3[nH]cnc3C[C@H]2c2nc(-c3ccc(C)cc3)no2)cc1 | 32µM* | -16% | ? | ?
COc1ccccc1CNC[C@H]1O[C@H](Cc2cc(-c3ccccc3)on2)CC[C@@H]1O | i | -13%[70.6 µM] | 89µM* | ?
CCNC(=O)OC1CCN(C(=O)Cc2ccc(F)cc2)CC(=O)N(C)c2ccccc21 (stereo not given) | / | / | ? | -1%
Cn1ccnc1CN1CCN(c2nccc(-c3ccccn3)n2)CC1 | i | 6% | -4% | 4%
C=CCn1cc2c3c(cccc31)[C@H](CC(C)C)N[C@H](C(=O)NCCN1CCOCC1)C2 | i | -1%[70.6 µM] | ? | 89µM*
COc1ccc(-c2cc(N3CCCC(NC(=O)c4ccc(F)cc4F)C3)n[nH]2)cc1 (stereo not given) | ? | -28% | ? | ?
CSc1ccc(C(=O)N2CC(=O)NCC(C)(C)C2)cc1 | / | / | ? | -22%
CCOC(=O)c1ccc(NC(=O)c2ccc3c(c2)N(CC)C2CCCCN2C3=O)cc1 (stereo not given) | i | -25% | ? | 35µM*
O=C(NC1CCCN(c2ccnc3ccnn23)C1)c1ccc2c(c1)OCO2 (stereo not given) | / | / | ? | 35µM*
CC1=C[C@@H](CNC(=O)N2CCOCC2)[C@H](C(C)C)C[C@H]1Cc1nc2ccccc2n1C | i | ? | 63µM* | 63µM*
COCc1ccc2c(c1)c(OC(C)(C)C(=O)Nc1cc(C)nn1C)nn2Cc1cccnc1 | i | 1% | 40µM* | i
C=CCNC(=O)c1cccn2nccc12 | i | 16%[70.6 µM] | 2%[174 µM] | -24%[230 µM]
COCC(=O)N[C@H]1C[C@@H](Cc2cc(-c3ccc(F)cc3)on2)C1(C)C | i | ? | ? | ?
Cn1ccc2c(C(=O)NCc3cccnc3)nc(-c3ccccc3C(F)(F)F)cc21 | i | -3%[70.6 µM] | 45µM* | 71µM*
O=C1c2cnc(-c3cccc(C(F)(F)F)c3)nc2OCCN1Cc1ccccc1 | ? | -4%[70.6 µM] | ? | ?
COc1ccc(-c2noc([C@@H]3Cc4nc[nH]c4CN3Cc3ccc(NC(C)=O)cc3)n2)cc1 | 35µM* | 1% | -22% | -7%
Cc1ccc(C(CC(=O)N2CCN(c3ccc([N+](=O)[O-])cc3)CC2)c2cn(C)c3ccccc23)cc1 (stereo not given) | i | 0% | -23% | ?
Cc1ccc(Nc2ccnc(N3CCC(NC(=O)C4CC4)CC3)n2)cc1 | / | / | ? | 45µM*

Screens as filed in PubChem BioAssay.
